Assay outcomes as filed in PubChem BioAssay.
The list is not random: actives were taken first. Their share in the collection is about 15%.
ELG1 DNA repair: blocks ELG1-dependent DNA repair in HEK293T cells; HEK293T ELG1-luciferase reporter, luminescence, 16 h; DNA damage induced by 5-fluorouridine; 330,000 tested, 2.3% active; Potency, µM (top dose mostly 46.1 µM), for the others: top-dose activity change, negative = inhibition, hits mostly inhibitors; also: nearly all actives have a fitted effect of over 55% in size
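Overnight (16 hr) co-exposure of 2,000 cells/well to 5-fluorouridine and compound at 37 °C preceded detection. Luciferase was quantified via ONE-Glo luminescence; loss of signal denotes inhibition.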
RORgamma inh: blocks mouse ROR gamma transcriptional activity | Drosophila S2 Gal4-RORgamma UAS-luciferase reporter, 20 h | Potency, µM (titrated, usually from 53.6 µM), inactives show top-dose activity change, negative = inhibition, hits mostly inhibitors | 310,000 tested, 5.4% active; also: nearly all actives have a fitted effect of over 60% in size
Target sequence (P51450 whole entry, looked up, the tested form may be a part): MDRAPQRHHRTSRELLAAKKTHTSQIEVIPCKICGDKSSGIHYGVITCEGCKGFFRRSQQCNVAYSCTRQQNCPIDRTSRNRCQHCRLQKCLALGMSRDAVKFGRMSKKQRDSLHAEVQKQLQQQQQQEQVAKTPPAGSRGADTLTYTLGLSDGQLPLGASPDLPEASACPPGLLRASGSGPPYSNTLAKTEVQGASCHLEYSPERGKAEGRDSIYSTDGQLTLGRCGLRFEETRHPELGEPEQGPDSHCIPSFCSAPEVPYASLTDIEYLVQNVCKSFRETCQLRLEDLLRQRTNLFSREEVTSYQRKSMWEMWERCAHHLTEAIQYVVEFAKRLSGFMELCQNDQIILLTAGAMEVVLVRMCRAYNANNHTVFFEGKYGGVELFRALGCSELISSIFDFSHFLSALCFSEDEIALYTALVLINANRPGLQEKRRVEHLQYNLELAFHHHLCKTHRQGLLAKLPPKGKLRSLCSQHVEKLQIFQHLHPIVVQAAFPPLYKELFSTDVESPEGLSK
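In this cell-based reporter format, copper sulfate (700 uM final) drives Gal4–ROR gamma fusion expression from a metallothionein promoter in Drosophila Schneider cells; compounds preincubated 1 hr, reporter read after 20 hr at ambient temperature.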
DT40 TDP1 CPT: growth inhibition of DT40 Tdp1-/-;hTDP1 cells with camptothecin (screen for TDP1 inhibitors); chicken DT40 Tdp1-/-;hTDP1 cells + 20 nM CPT, ATP luminescence, 48 h; 420,000 tested, 12% active; AID 686979; Potency, µM (doses to about 46.2 µM), inactives show at the highest dose activity change, negative = growth inhibition, actives largely listed as inhibitors; also: nearly all actives have a fitted effect of over 55% in size
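Chicken DT40 Tdp1-/- cells stably complemented with human TDP1 were seeded at 400 cells/well in medium containing 20 nM camptothecin, exposed to pin-transferred compounds, and grown at 37 °C for at least 48 hr. Viability was read as ATP luminescence.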
TDP1 cell noCPT: qHTS for Inhibitors of human tyrosyl-DNA phosphodiesterase 1 (TDP1): qHTS in cells in absence of CPT. DT40 Tdp1-/- hTDP1 cells, no CPT, ATP luminescence, 48 h. Potency, µM (series often up to 46.2 µM), for the others: at the top dose activity change, negative = growth inhibition, actives largely listed as inhibitors. 420,000 tested, 15% active. AID 686978, 2013; also: nearly all actives have a fitted effect of over 55% in size
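Chicken DT40 Tdp1-/- cells complemented with human TDP1, screened without camptothecin (DMSO vehicle only), 400 cells/well. Compounds pin-transferred, cells incubated at 37 °C for at least 48 hr. Growth read as ATP-dependent luminescence (CellTiter-Glo, 30 min at RT).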
Gal4-VP16 FLuc: Gal4-VP16 reporter inhibition counter-screen; Drosophila S2 Gal4-VP16 UAS-luciferase, luminescence, 20 h; Potency, µM (titrated, usually from 53.6 µM), without a hit: at the top dose activity, negative = inhibition, most hits filed as inhibitors; 310,000 tested, 3.5% active;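 also: Gal4-VP16 expression switched on by copper sulfate through the metallothionein promoter; nearly all actives have a fitted effect of over 50% in size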
12-LOX inh: ALOX12 (human) lipoxygenase inhibition | P18054 | purified 12hLO, xylenol orange hydroperoxide absorbance | Potency, µM (series often up to 108 µM), for the others: top-dose activity change, negative = inhibition, actives largely listed as inhibitors | 580,000 tested, 1.1% active
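Hydroperoxide product was detected by ferrous iron/xylenol orange as the 573 to 405 nm absorbance ratio. Arachidonic acid at 40 uM (final) was turned over for 30 min at room temperature by 150 nM human 12hLO, pH 7.0 Hepes buffer, after 15 min compound preincubation.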
An asterisk follows results filed as active; ? = inconclusive; . = no result given; [ ] = another dose, or the depositor's remark. Calls follow the shape of the dose curve; as a rule, active = well fitted curve in the direction sought with a large enough effect; inconclusive = small, poorly fitted or top-dose-only effect, or another doubt; inactive = no such curve, though single readings can be large; an effect the other way counts as inactive or inconclusive. % is scaled to controls: 0 for no effect and ±100 for the full control effect; potency is read from the fitted curve at half-maximal effect.

SMILES	ELG1 DNA repair	RORgamma inh	DT40 TDP1 CPT	TDP1 cell noCPT	Gal4-VP16 FLuc	12-LOX inh
COc1cccc(NC(=O)CC2Nc3ccccc3NC2=O)c1 (stereo not given)	.	.	.	.	.	16µM*
CC(C)Oc1ccc(F)cc1-c1cc(C(=O)NCc2cc(C(F)(F)F)cc(C(F)(F)F)c2)[nH]n1	.	.	18µM*	21µM*	.	-16%
Cc1ccc(S(=O)(=O)N2CC=C(c3c(C)n(C)c4ccccc34)CC2)cc1	0%	?	?	16µM*	-7%	-28%
CCN1C(=O)c2ccccc2Sc2ccc(NC(=O)c3ccc(Cl)cc3)cc21	.	.	0%	-9%	.	-4%
Cc1ccc(-c2nnc3ccc(SCC(=O)OCc4ccccc4)nn23)cc1	.	.	-1%	?	.	.
CC(C)CN1C[C@@H](C(=O)O)C[C@@H](C(=O)Nc2ccc(F)cc2)C1	.	.	.	.	.	-1%
O=C([C@H]1C[C@H](Oc2ccccc2)CN1Cc1ccc2[nH]ccc2c1)N1CCOCC1	.	.	.	.	.	18%
CCOC(=O)c1cccc(NS(=O)(=O)c2cc(Br)cc3c2N(C(=O)C2CC2)CC3)c1	.	.	?	23µM*	.	-7%
COc1ccc(NC(=O)COc2ccc(N(C)S(=O)(=O)c3ccc(Cl)cc3)cc2)cc1	?	.	-11%	?	.	366%
COCC(=O)N1CCCN(S(=O)(=O)c2ccccc2)CCC(=O)NCC1	.	.	.	.	.	-5%
CCCCNC(=O)c1ccc2nc(CC)c(N(C)Cc3ccc(OC)cc3)n2c1	.	.	16µM*	?	.	-6%
CSc1nc(NCC(C)C)c2c3c(sc2n1)CN(C)CC3	-13%	-34%	21µM*	?	3%	-7%
CC/C(C)=N/NC(=S)NCc1ccco1	-18%	10µM*	-1%	-15%	?	-13%
CN1CCN(c2ccc(CNC(=O)C3(C)Cc4c(-c5ccccc5)ccnc4O3)cc2)CC1 (stereo not given)	.	.	26µM*	21µM*	.	-6%
Clc1ccc(-c2nnc3ccc(SCc4ccco4)nn23)cc1	.	.	.	.	.	-67%
N#Cc1c(-c2ccccc2)cc(-c2cccs2)nc1SCC(=O)O	3%	13%	17%	-20%	17%	?
CCn1ncc(N2CCC(NC(=O)c3ccc(OC)cc3)CC2)cc1=O	.	.	.	.	.	20%
COc1cccc(CC(=O)N2CCCN(c3cc(-c4ccccc4)[nH]n3)CC2)c1	.	.	.	.	.	34%
O=C1CCCCC(C(=O)NCc2ccco2)N1 (stereo not given)	.	.	.	.	.	17%
Cc1ccccc1/C=N/n1c(-c2cc(-c3ccccc3)n[nH]2)n[nH]c1=S	7%	?	?	16µM*	?	-10%
CNC(=S)Nc1ccccc1-c1ccccc1	-4%	11µM*	-18%	?	?	-19%
O=C(Nc1nnc2n1CCS2)c1cc(C(F)(F)F)cc(C(F)(F)F)c1	.	.	5.8µM*	4.6µM*	.	0%
C[C@@H]1CN([C@@H](C)CO)S(=O)(=O)c2ccc(Br)cc2O[C@H]1CN(C)Cc1ccccc1F	.	.	15µM*	10µM*	.	-8%
O=C1COc2ccc(-c3csc(NCC4CCCO4)n3)cc2N1 (stereo not given)	?	?	?	-24%	7%	45µM*
